Source: PubChem BioAssay (NCI)
Compounds without any hit were thinned out: in the full panel of roughly 83,000, 20% have a hit.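 In brief: 96-well plates, 48 h treatment, single concentration, percent growth endpoint.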 A number with no mark means an inactive call. Activity calls are given as the source filed them. Rule for the calls: active = growth percent below 10; inactive = the rest.

The molecules below were run on SR leukemia (assay: NCI-60 one-dose screen, 48 h (100 = growth as untreated, 0 = no growth, -100 = all killed)). Conditions: 10 µM unless noted.

Row | SMILES | growth
1 | CNC(=O)c1cc(Oc2ccc3nc(NC(=O)NC(C)C)sc3c2)ccn1 | 30.4%
2 | O=C1NCCS(=O)(=O)/C1=C\C=C\c1cccc(C(F)(F)F)c1 | 6.61% (active)
3 | NCCNc1ccc([N+](=O)[O-])cc1 | 100%
4 | Clc1ccc2c(NCCCn3cnc4c(N5CCCC5)nc(Cl)nc43)ccnc2c1 | 84.2%
5 | O=C(/C=C/c1ccc(Cl)cc1)c1ccc(Nc2ccnc3cc(Cl)ccc23)cc1 | -17% (active)
6 | Oc1c(Cl)cc(Cl)c2ccc(CN3CCNCC3)nc12 | 25.6%
7 | O=C1c2ccccc2C(=O)c2cc(Cn3c[n+](Cc4ccc5ccccc5c4)c4ccccc43)ccc21 | 38.1%
8 | CC(C)(C#N)c1cc(C(=O)Nc2cc(Nc3ncccc3-c3ncnc4nc[nH]c34)ccc2F)cc(C(F)(F)F)c1 | 52.4%
9 | CC(C)n1cc(C2=C(c3cccc4ccccc34)C(=O)NC2=O)c2cc(Br)ccc21 | 25.8%
10 | O=CN1N=C(c2cccc(Nc3ccncc3)c2)CC1c1ccc2c(c1)OCO2 (stereo not given) | 82.1%
11 | CC(=O)Cc1nsc(NC(=O)c2cc(-c3cc(Cl)ccc3Cl)oc2C)n1 | 98.5%
12 | O=C(O)COc1ccc(F)cc1 | 103%
13 | CC(Cc1cccc2ccccc12)C(N)=O (stereo not given) | 101%
14 | NC(=N\N=C/c1ccc(Cl)cc1Cl)/C(N)=N\N=C/c1ccc(Cl)cc1Cl | 51.1%
15 | CCOC(=O)CC1C(CNC(=O)NC)OC(n2cnc3c(NC(=O)Nc4ccccc4)ncnc32)C1O[Si](C)(C)C(C)(C)C (stereo not given) | 28.2%
16 | CCc1ccc(Cc2cnc(NC(=O)c3cc(C)oc3C)s2)cc1 | 19.5%
17 | CNc1nc2ncc(-c3c(C)noc3C)cc2n1Cc1ccccc1 | 27.9%
18 | CCCCC1=C(Br)C(=O)c2ncccc2C1=O | 30.8%
19 | Cc1ccc2nc(/C=C/c3ccc(N(C)C)cc3)cc(C)c2c1 | 22.1%
20 | CCN(CC)c1ccc(/C=N/NC(=O)c2ccccc2Nc2ccnc(C(F)(F)F)c2)c(O)c1 | 65.1%
21 | COc1cc2ncnc(Nc3ccc(S(=O)(=O)Nc4cc(C)on4)cc3)c2cc1OCCCN1CCOCC1 | 103%
22 | COc1ccc(-c2cc(-c3ccc(N(C)C)cc3)nc(NC(=O)c3cccnc3)n2)cc1 | 86.4%
23 | CC(=O)/C(Br)=C/c1ccc(Br)o1 | -18.2% (active)
24 | N#CC1=C(N)Oc2c(ccc3cccnc23)C1c1ccccc1 (stereo not given) | 35.2%
25 | CCCS(=O)(=O)Nc1cccc(Nc2ncnc3cc(NC(=O)CCl)ccc23)c1Cl | 2.37% (active)
26 | COC(=O)c1nc(-c2ccc(C)cc2)oc1N1CCOCC1 | 80.3%
27 | Cc1ccc(S(=O)(=O)N(CCC(=O)O)c2ccccc2)cc1 | 99.3%
28 | Nc1ncc(-c2ccc3ncnc(N4CCc5cc(F)c(Cl)cc54)c3c2)cc1C(F)(F)F | -8.86% (active)
29 | OC1CSSC1Cn1cnc2c(Nc3ccc(F)c(Cl)c3)ncnc21 (stereo not given) | 3.55% (active)
30 | COc1cc2c(c(OC)c1OC)C(=O)CC(c1cccc(C(=O)Nc3ccc(Br)cc3)c1)O2 (stereo not given) | 22.2%

These molecules were tested on RPMI-8226 leukemia in the same assay as above. Conditions: 10 µM unless noted.

Row | SMILES | growth
31 | C=C(C)[C@@H]1CC[C@]2(COC(=O)c3cccnc3)CC[C@]3(C)[C@H](CC[C@@H]4[C@@]5(C)CCCN(C(=O)c6cccnc6)C(C)(C)[C@@H]5CC[C@]43C)[C@@H]12 | 14%
32 | C=C1C(=O)O[C@H]2[C@H]1CC/C(CNC(=O)/C=C/c1cc(OC)c(OC)c(OC)c1)=C\CC[C@@]1(C)O[C@@H]21 | -5.59% (active)
33 | O=S(=O)(c1ccc(NCSc2nc3ccccc3s2)cc1)c1ccc(NCSc2nc3ccccc3s2)cc1 | 92.1%
34 | COc1ccc(S(=O)(=O)Oc2ccc(-c3sc4cc(OS(=O)(=O)c5ccc(OC)cc5)ccc4c3C(=O)c3ccc(OCCN4CCCCC4)cc3)cc2)cc1 | 109%
35 | Nc1nc(N)c2c(n1)NC(c1cccc(Nc3ccnc4cc(C(F)(F)F)ccc34)c1)CC(c1ccc(Cl)cc1)=N2 (stereo not given) | -1.21% (active)
36 | COC(=O)[C@H]1Cc2c([nH]c3ccccc23)[C@H](c2ccc3c(c2)OCO3)N1 | 97.5%
37 | [2H]C([2H])([2H])Oc1c(F)cccc1/C=C/C(=O)/C=C(O)/C=C/c1cccc(F)c1OC([2H])([2H])[2H] | 99.2%
38 | C=C(C)[C@@H]1CCC[C@]2(C(=O)OC)CC[C@]3(C)[C@@H](CC[C@@H]4[C@@]5(C)CCCNC(C)(C)[C@@H]5CC[C@]43C)[C@@H]12 | 75.7%
39 | O=C(Nc1ncc(Cc2ccccc2)s1)c1ccc2c(c1)OCCO2 | 14.6%
40 | COc1ccc(-c2cc(-c3ccc(Nc4nc(Nc5ccc(Cl)cc5)nc(Nc5ccc(Cl)cc5)n4)cc3)no2)cc1 | 12.5%
41 | CNC(=O)c1cc(Oc2ccc3nc(NC(=O)NC(C)C)sc3c2)ccn1 | 73.2%
42 | O=C1NCCS(=O)(=O)/C1=C\C=C\c1cccc(C(F)(F)F)c1 | -7.36% (active)
43 | NCCNc1ccc([N+](=O)[O-])cc1 | 93%
44 | Clc1ccc2c(NCCCn3cnc4c(N5CCCC5)nc(Cl)nc43)ccnc2c1 | 115%
45 | O=C(/C=C/c1ccc(Cl)cc1)c1ccc(Nc2ccnc3cc(Cl)ccc23)cc1 | -41.9% (active)
46 | Oc1c(Cl)cc(Cl)c2ccc(CN3CCNCC3)nc12 | 39.4%
47 | O=C1c2ccccc2C(=O)c2cc(Cn3c[n+](Cc4ccc5ccccc5c4)c4ccccc43)ccc21 | 2.45% (active)
48 | CC(C)(C#N)c1cc(C(=O)Nc2cc(Nc3ncccc3-c3ncnc4nc[nH]c34)ccc2F)cc(C(F)(F)F)c1 | 40.6%
49 | CC(C)n1cc(C2=C(c3cccc4ccccc34)C(=O)NC2=O)c2cc(Br)ccc21 | 92.1%
50 | O=CN1N=C(c2cccc(Nc3ccncc3)c2)CC1c1ccc2c(c1)OCO2 (stereo not given) | 80%

Row | SMILES | growth
51 | CC(=O)Cc1nsc(NC(=O)c2cc(-c3cc(Cl)ccc3Cl)oc2C)n1 | 100%
52 | O=C(O)COc1ccc(F)cc1 | 97.5%
53 | CC(Cc1cccc2ccccc12)C(N)=O (stereo not given) | 102%
54 | NC(=N\N=C/c1ccc(Cl)cc1Cl)/C(N)=N\N=C/c1ccc(Cl)cc1Cl | 62.2%
55 | CCOC(=O)CC1C(CNC(=O)NC)OC(n2cnc3c(NC(=O)Nc4ccccc4)ncnc32)C1O[Si](C)(C)C(C)(C)C (stereo not given) | 11.2%
56 | CCc1ccc(Cc2cnc(NC(=O)c3cc(C)oc3C)s2)cc1 | 51%
57 | CNc1nc2ncc(-c3c(C)noc3C)cc2n1Cc1ccccc1 | -2.96% (active)
58 | CCCCC1=C(Br)C(=O)c2ncccc2C1=O | 41.7%
59 | Cc1ccc2nc(/C=C/c3ccc(N(C)C)cc3)cc(C)c2c1 | 34.1%
60 | CCN(CC)c1ccc(/C=N/NC(=O)c2ccccc2Nc2ccnc(C(F)(F)F)c2)c(O)c1 | 26.5%
61 | COc1cc2ncnc(Nc3ccc(S(=O)(=O)Nc4cc(C)on4)cc3)c2cc1OCCCN1CCOCC1 | 106%
62 | COc1ccc(-c2cc(-c3ccc(N(C)C)cc3)nc(NC(=O)c3cccnc3)n2)cc1 | 95.3%
63 | CC(=O)/C(Br)=C/c1ccc(Br)o1 | 67.1%
64 | N#CC1=C(N)Oc2c(ccc3cccnc23)C1c1ccccc1 (stereo not given) | 11.6%
65 | CCCS(=O)(=O)Nc1cccc(Nc2ncnc3cc(NC(=O)CCl)ccc23)c1Cl | -32.1% (active)
66 | COC(=O)c1nc(-c2ccc(C)cc2)oc1N1CCOCC1 | 88%
67 | Cc1ccc(S(=O)(=O)N(CCC(=O)O)c2ccccc2)cc1 | 93.2%
68 | Nc1ncc(-c2ccc3ncnc(N4CCc5cc(F)c(Cl)cc54)c3c2)cc1C(F)(F)F | 16.4%
69 | OC1CSSC1Cn1cnc2c(Nc3ccc(F)c(Cl)c3)ncnc21 (stereo not given) | 55.7%
70 | COc1cc2c(c(OC)c1OC)C(=O)CC(c1cccc(C(=O)Nc3ccc(Br)cc3)c1)O2 (stereo not given) | 14.6%
